Inconclusive results are not listed. Entries that show only a call come without a potency. Active and inactive are the calls of the source. Calls follow the shape of the dose curve; as a rule, active = well fitted inhibition curve with a large enough effect; inconclusive = small, poorly fitted or top-dose-only effect, or effect the other way; inactive = no such curve, though single readings can be large or run the other way.
experiment: Quantitative high throughput screen for delayed death inhibitors of the malarial parasite plastid, 96 hour incubation (AID 488745); details: Plasmodium falciparum growth; series mostly up to 28.7 µM; also: nearly all actives have a fitted effect of over 70% in size
Source text: NIH Molecular Libraries Probe Production Network [MLPCN]
NIH Chemical Genomics Center [NCGC]
Assay Provider: David Fidock and Eric Ekland, Columbia University
The goal of this screen is to discover new antimalarial compounds that act by inhibiting the development of the apicoplast in the malarial parasite Plasmodium falciparum. The biochemical processes that make this organelle essential for erythrocytic stage parasites are not well understood. However, antibiotics such as azithromycin and tetracycline, which target the apicoplast translational machinery, have a potent antimalarial effect.
We have developed a cell-based assay that measures parasite growth based on the expression of an integrated copy of a firefly luciferase reporter. To detect small molecules that cause this 'delayed death' phenotype, erythrocytes infected with the luciferase-expressing parasites were incubated with compounds for either one or two generations, corresponding to 48 and 96 hours, respectively. Compounds that inhibit parasite growth in the second generation, but not the first, should be enriched in antimalarials that target the apicoplast. Growth inhibition is detected by a decrease in luciferase activity
Four microliters of culture medium (RPMI 1640 with 0.5% w/v Albumax (GIBCO), 24 mM sodium bicarbonate and 10 ug/mL gentamycin) were dispensed by a Multi-drop Combi into white solid 1536-well plates (Grenier) and 23 nL compound was added by a pin tool. Four microliters of infected erythrocytes (2% hematocrit, 0.1% parasitemia final concentration) in culture medium were dispensed and the plates incubated for 96 hours at 37 C in 5% CO2. Two microliters of luciferase detection reagent was added and luminescence was detected by a ViewLux (PerkinElmer) reader
Potency is read from the fitted curve at half-maximal effect.

SMILES	Potency
CC(C)(C=O)Cc1cc(C(C)(C)C)c(O)c(C(C)(C)C)c1	inactive
S=C(S)OC1CC2CC1C1CCCC21 (stereo not given)	inactive
Brc1c(Br)c(Br)c2n[nH]nc2c1Br	inactive
CC(C)Cc1ccc([C@H](C)C(=O)O)cc1	inactive
COC(=O)c1c(C)[nH]c(C)c1C(=O)c1ccccc1Cc1ccccc1	11.7 µM (active)
CC1CN(S(=O)(=O)c2cccc3cnccc23)CCN1 (stereo not given)	inactive
Cc1ccc(C(=O)O[C@H](C(=O)O)[C@@H](OC(=O)c2ccc(C)cc2)C(=O)O)cc1 (tested in a mixture with another compound)	inactive
COc1cc(C(O)CO)ccc1OS(=O)(=O)O (stereo not given)	inactive
O=C(O)[C@@H]1C[C@@H](C(=O)O)N1	inactive
O=C(O)[C@@H]1C[C@H](C(=O)O)N1	inactive
CC(COc1ccc(/C=C/c2ccccc2)cc1)[N+](C)(C)C (stereo not given)	2.08 µM (active)
CN1C2CCC1CC(OC(=O)C(O)c1ccccc1)C2 (stereo not given)	inactive
Oc1ccccc1O	inactive
O=c1[nH]c2cc([N+](=O)[O-])c([N+](=O)[O-])cc2[nH]c1=O	inactive
CN[C@H](CC(C)C)C(=O)N[C@H]1C(=O)N[C@@H](CC(N)=O)C(=O)N[C@H]2C(=O)N[C@H]3C(=O)N[C@H](C(=O)N[C@H](C(=O)O)c4cc(O)cc(O)c4-c4cc3ccc4O)[C@H](O)c3ccc(c(Cl)c3)Oc3cc2cc(c3O[C@@H]2O[C@H](CO)[C@@H](O)[C@H](O)[C@H]2O[C@H]2C[C@](C)(N)[C@H](O)[C@H](C)O2)Oc2ccc(cc2Cl)[C@H]1O	inactive
O=C(c1cc(O)c(O)c([N+](=O)[O-])c1)c1ccccc1F	inactive
CC1(C)CCC=[N+]1[O-]	inactive
O=C1NC(O)=NC1(c1ccccc1)c1ccccc1	inactive
CN1[C@@H](CC(=O)c2ccccc2)CCC[C@H]1C[C@H](O)c1ccccc1	inactive
CC(=O)SCC[N+](C)(C)C	inactive

SMILES	Potency
Cc1cc(NC(=O)Nc2ccc3c(ccn3C)c2)sn1	inactive
COc1ccccc1CNCCCCCCNCCCCCCCCNCCCCCCNCc1ccccc1OC	1.04 µM (active)
O=C(Nc1cccc(C(=O)Nc2ccc(S(=O)(=O)O)c3cc(S(=O)(=O)O)cc(S(=O)(=O)O)c23)c1)Nc1cccc(C(=O)Nc2ccc(S(=O)(=O)O)c3cc(S(=O)(=O)O)cc(S(=O)(=O)O)c23)c1	inactive
COC1=C(OC)C(=O)c2ccccc2C1=O	inactive
COc1ccccc1N1CCN(CCCCNS(=O)(=O)c2cccc3c(N(C)C)cccc23)CC1	inactive
O=c1[nH]c2ccccc2n1CCCN1CCN(C(c2ccccc2)c2ccccc2)CC1	inactive
COc1cc(OC)c(/C=C2/C(=O)Nc3ccccc32)c(OC)c1	inactive
CCN1/C(=C/C(C)=O)Sc2ccc(OC)cc21	inactive
CCCCCCCCCCCCCCCC(=O)NCC(COP(=O)([O-])OCC[N+](C)(C)C)OCC (stereo not given)	inactive
O=Nc1ccc2oc(=O)ccc2c1	inactive
c1ccc(-c2ccccn2)nc1	inactive
NCCCCC(=O)O	inactive
O=C(O)c1cc(=O)c2c(Cl)cc(Cl)cc2[nH]1	inactive
O=C(O)CC[C@@H](C(=O)O)N1C(=O)c2ccccc2C1=O	inactive
O=C(O)/C=C/C(O)c1ccc(Cl)cc1 (stereo not given)	inactive
OC[C@H]1O[C@@H](n2cnc3c(NC4CCCCC4)ncnc32)[C@H](O)[C@@H]1O	inactive
COc1cc2c(CCNC(C)=O)c[nH]c2cc1Cl	inactive
NCCSSCCN	inactive
CCCN(CC1CC1)c1nc(C)nc(Nc2c(Cl)cc(Cl)cc2Cl)c1Cl	2.33 µM (active)
O=C(O)CCCC[C@@H]1CCSS1	inactive

From PubChem BioAssay (NCATS)
